Assay results taken from PubChem BioAssay AID488815 (Broad Institute, 2010).
Potency and affinity values are given separately. Results filed as inconclusive are left out. The source made the active and inactive calls. No rule for the calls is given here.

Molecular target: CAAX prenyl protease 1 (Saccharomyces cerevisiae (strain ATCC 204508 / S288c)) (UniProt P47154)
Assay: yeast CAAX protease Ste24 inhibition – biochemical, S. cerevisiae, plate reader, cherry-pick, dose response (AID 488815)
Conditions: series mostly up to 10 µM

Sequence of CAAX prenyl protease 1 (Saccharomyces cerevisiae (strain ATCC 204508 / S288c)) (P47154 whole entry, looked up): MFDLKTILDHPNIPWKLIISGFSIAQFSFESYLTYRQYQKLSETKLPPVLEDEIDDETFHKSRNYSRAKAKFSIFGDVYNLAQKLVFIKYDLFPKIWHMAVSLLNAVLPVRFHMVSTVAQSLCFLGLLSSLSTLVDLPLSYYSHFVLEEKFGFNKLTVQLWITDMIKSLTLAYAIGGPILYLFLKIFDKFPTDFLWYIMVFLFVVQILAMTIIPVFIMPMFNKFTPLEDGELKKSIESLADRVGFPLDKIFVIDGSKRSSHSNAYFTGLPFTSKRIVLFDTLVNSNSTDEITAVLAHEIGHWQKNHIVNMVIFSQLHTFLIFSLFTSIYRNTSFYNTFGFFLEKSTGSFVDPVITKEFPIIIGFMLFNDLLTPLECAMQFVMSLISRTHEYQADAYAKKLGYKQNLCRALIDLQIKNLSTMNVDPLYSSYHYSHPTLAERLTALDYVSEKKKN

outcome, inactive:
COc1ccc(-c2nc3ncccc3o2)cc1NC(=O)c1ccco1
COc1cccc(-c2cc(C(F)(F)F)n3ncc(S(=O)(=O)c4ccccc4)c3n2)c1
COc1ccc(OCC(=O)NS(=O)(=O)c2ccc(Cl)cc2)cc1
O=C(CN(C1CCCCC1)C1CCCCC1)N1CCc2ccccc2C1
CCC1CCCCN1C(=O)NC(=O)c1ccccc1 (centres undefined)
COc1ccccc1NC(=O)CN(c1ccc(C23CC4CC(CC(C4)C2)C3)cc1)S(C)(=O)=O
CCCCn1c(=O)[nH]c(=O)c2c1nc(-c1ccc(OC)c(Br)c1)n2CC(C)C
COc1ccc(Cl)cc1Nc1nc(C)nc2c1oc1ccccc12
Cc1cc(C)n(Cc2ccc(NC(=O)c3ccc(COc4ccccc4Br)cc3)cc2)n1
CCN(Cc1ccccc1)S(=O)(=O)c1ccc(C(=O)N(CCCN(C)C)c2nc3c(C)c(C)ccc3s2)cc1
O=c1c(-c2ccccc2)c(O)c2ccccc2n1-c1ccccc1
O=C(Nc1ccc2c(c1)CCC2)c1ccccc1Br
Nc1c(Cl)cc(C2=NCCn3nc4cc(C(F)(F)F)ccc4c32)cc1Cl
CCN(C(=O)COC(=O)c1cc(-c2cccs2)nc2ccccc12)C1CCS(=O)(=O)C1 (centres undefined)
COc1ccc(CN2CCN(C(c3ccc(F)cc3)c3ccc(F)cc3)CC2)c(OC)c1OC
c1cnn(Cc2cnc(N3CCOCC3)s2)c1
O=C1CN(C(=O)NCC(=O)N2CCCC2)c2ccccc2N1
C/C(Cl)=C\Cn1c(O)c(N=NC(N)=S)c2cc(Br)ccc21
COc1ccc2[nH]c(C(=O)NCCCn3ccnc3)cc2c1
COc1nc(-c2ccccc2)ccc1-c1noc(-c2ccccc2F)n1
COc1cccc(C(=O)Nc2nnc(SCC(=O)NC3CCCC3)s2)c1
COC(C/C=C/[C@H](O)[C@@H](C)OCc1ccccc1)OC
Cc1ccc(OCCN2C(=O)C(=O)c3cc(C)ccc32)cc1
COc1ccc(-c2cc(C(=O)NCCCN3CCCC3=O)c3ccccc3n2)cc1
COc1cccc(-c2csc(N3CCN(C(=O)NC45CC6CC(CC(C6)C4)C5)CC3)n2)c1
CCOc1ccc(-c2c(C(=O)N/N=C/c3cccs3)nnn2-c2nonc2N)cc1
O=C(Nc1sc2c(c1C(=O)c1ccc(Cl)cc1)CCCC2)c1cccnc1
COC(C/C=C/[C@H](O)[C@H](C)OCc1ccccc1)OC
Cc1cccc(N2C(=O)c3cccc4c(N5CCCCC5)c([N+](=O)[O-])cc(c34)C2=O)c1C
Cc1cc(Cl)c2oc(C(=O)N3CCN(C(=O)c4ccco4)CC3)c(C)c2c1
Clc1ccc(CN2CCc3c([nH]c4ccccc34)C2)cc1Cl
NS(=O)(=O)c1ccc(NC(=O)/C=C/c2cn(-c3ccccc3)nc2-c2cccc(Cl)c2)cc1
O=C(O)CCC(=O)c1ccc(-c2ccccc2)cc1
O=C(Nc1ccc(S(=O)(=O)Nc2ccccc2)cc1)C1COc2ccccc2O1 (centres undefined)
C=C(C)C1(O)OC(=O)C=C1OC (centres undefined)
CCn1nc(C)cc1C(=O)NC1CC(C)(C)Cc2c1cnn2-c1cccc(F)c1 (centres undefined)
C/C(CC(=O)NCc1ccco1)=N\NC(=O)c1ccc([N+](=O)[O-])cc1Cl
CC(=O)c1c(O)cc(O)c(C(C)=O)c1O
Cc1ccc2nc(N(CCN(C)C)C(=O)c3ccc4ccccc4c3)sc2c1
